# Reference: PubChem BioAssay
# Values joined by “and” are separate entries in the source; they are usually repeats but may differ in a detail not shown here. Identical values can stand only once. Active and inactive are the calls of the source. Unless noted, no rule for the calls is given here.
# How the values were obtained:
# [1] = A549 cell viability effects, profiling panel, calcein-AM fluorescence, 48 h, basal (AID 1162); settings: higher = more signal; also: test concentration not given here
# [2] = adipocyte viability effects, profiling panel, cell-based, 3T3-L1 adipocytes, calcein-AM fluorescence, 48 h, basal (AID 1163); settings: 3T3-L1 adipocytes viability, higher = more signal; also: test concentration not given here
# [3] = HepG2 cell viability effects, profiling panel, calcein-AM fluorescence, 48 h, basal (AID 1164); settings: higher = more signal; also: test concentration not given here
# [4] = MM1S cell viability effects, profiling panel, calcein-AM fluorescence, 48 h, basal (AID 1165); settings: higher = more signal;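 also: viability of MM1S multiple myeloma cells under basal unstimulated conditions; test concentration not given here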
# [5] = basal RPMI8226 viability, no added stimulus, profiling panel, cell-based, calcein-AM fluorescence, 48 h, PK04 Diversity Set (AID 1166); settings: higher = more signal; RPMI8226 myeloma viability, calcein-AM fluorescence, 48 h unless noted;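 also: cells grown under basal conditions without added stimulus; test concentration not given here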
# [6] = basal HepG2 mitochondrial membrane potential changes, profiling panel, cell-based, JC-1 fluorescence, 24 h, 100 nL compound (AID 1167); settings: higher = more signal; also: test concentration not given here
# [7] = basal 3T3-L1 adipocyte mitochondrial potential changes, profiling panel, cell-based, JC-1 fluorescence, 3T3-L1 adipocytes, 24 h, 100 nL compound (AID 1168); settings: JC-1 mitochondrial fluorescence; higher = more signal, called active from +8 up or from −8 down unless noted; also: test concentration not given here
# [8] = basal RPMI8226 mitochondrial membrane potential changes, profiling panel, cell-based, JC-1 fluorescence, 24 h, 100 nL compound (AID 1169); settings: higher = more signal; RPMI8226 myeloma, JC-1 mitochondrial potential fluorescence, 24 h unless noted; also: test concentration not given here
# [9] = basal MM1S mitochondrial membrane potential changes, profiling panel, cell-based, JC-1 fluorescence, 24 h, 100 nL compound (AID 1170); settings: higher = more signal; also: test concentration not given here
# [10] = A549 lung cancer cell viability effects, profiling panel, resazurin fluorescence, 24 h, PK04 Diversity Set (AID 1171); settings: higher = more signal, called active from +8 up or from −8 down unless noted; also: test concentration not given here
# [11] = HepG2 liver cancer cell viability effects, profiling panel, resazurin fluorescence, 24 h, PK04 Diversity Set (AID 1172); settings: higher = more signal; also: test concentration not given here
# [12] = basal S. cerevisiae growth modulation, no modifier, primary screen, OD600, strain BY4716, 24 h, basal condition (AID 1173); settings: OD600, 24 h; higher = more signal, called active from +8 up or from −8 down unless noted
# [13] = MM1S myeloma cell viability, profiling panel, resazurin fluorescence, basal, 24 h, PK04 Diversity Set (AID 1174); settings: higher = more signal, called active from +8 up or from −8 down unless noted;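 also: MM1S multiple myeloma cell line; test concentration not given here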
# [14] = target: Dihydroorotate dehydrogenase (quinone), mitochondrial (Plasmodium falciparum (isolate 3D7)) (UniProt Q08210); test: PfDHODH enzyme inhibitors, primary screen, biochemical, C-terminal His tag, absorbance 600 nm (AID 1175); settings: DCIP absorbance 600 nm; higher = more signal, called active from +8 up or from −8 down unless noted;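 also: recombinant parasite enzyme with a five histidine tag at its C terminus; test concentration not given here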
# Dihydroorotate dehydrogenase (quinone), mitochondrial (Plasmodium falciparum (isolate 3D7)), sequence (Q08210 whole entry, looked up): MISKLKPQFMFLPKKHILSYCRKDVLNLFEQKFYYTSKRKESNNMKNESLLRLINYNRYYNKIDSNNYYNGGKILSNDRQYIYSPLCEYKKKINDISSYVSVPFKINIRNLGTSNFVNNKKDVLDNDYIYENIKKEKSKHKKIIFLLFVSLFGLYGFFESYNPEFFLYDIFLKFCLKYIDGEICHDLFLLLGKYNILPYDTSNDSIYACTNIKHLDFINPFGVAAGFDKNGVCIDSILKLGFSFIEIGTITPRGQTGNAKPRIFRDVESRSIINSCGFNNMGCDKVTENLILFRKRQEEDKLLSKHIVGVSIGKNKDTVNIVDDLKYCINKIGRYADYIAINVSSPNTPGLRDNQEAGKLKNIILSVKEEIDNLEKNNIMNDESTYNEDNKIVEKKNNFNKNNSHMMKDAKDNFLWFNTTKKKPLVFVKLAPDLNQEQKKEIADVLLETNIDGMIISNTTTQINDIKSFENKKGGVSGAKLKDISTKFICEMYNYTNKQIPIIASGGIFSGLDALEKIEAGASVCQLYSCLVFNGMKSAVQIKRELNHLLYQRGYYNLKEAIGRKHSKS
# [15] = P. aeruginosa biofilm formation inhibitors, primary screen, strain PAO1, LB-PBS medium, absorbance 600 nm (AID 1176); also: test concentration not given here; settings: P. aeruginosa PAO1 growth/biofilm, A600, 12 h; higher = more signal
# [16] = S. cerevisiae RM11-1a growth modifiers, primary screen, strain RM11-1a, OD600, basal, 24 h (AID 1177); settings: OD600, 24 h; higher = more signal, called active from +8 up or from −8 down unless noted;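 also: cultures grown under basal conditions with no added stressor; test concentration not given here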
# [17] = E. coli acrAB mutant growth effects, primary screen, E. coli filamentation inducers, strain DRC39, OD650, 24 h (AID 1178); settings: higher = more signal, called active from +8 up or from −8 down unless noted;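 also: growth measured as culture turbidity by optical density at 650 nm; test concentration not given here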
# [18] = E. coli acrAB mutant growth effects, primary screen, E. coli filamentation inducers, strain DRC39, OD650, 48 h (AID 1179);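 also: screen aims at cell division blockers that make cells filament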; settings: E. coli DRC39 delta-acrAB growth, higher = more signal, called active from +8 up or from −8 down unless noted
# [19] = RPMI8226 myeloma cell viability, profiling panel, resazurin fluorescence, basal, 24 h, PK04 Diversity Set (AID 1180); settings: higher = more signal; RPMI8226 viability, resazurin fluorescence, 24 h unless noted;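 also: RPMI8826 multiple myeloma cell line at 5000 cells per well; test concentration not given here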
# [20] = target: E3 ubiquitin-protein ligase XIAP (Homo sapiens) (UniProt P98170); test: XIAP binders, primary screen, biophysical, small-molecule microarray, fluorescence 635 nm (AID 1181); settings: small-molecule microarray binding, higher = more signal;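 also: score merges 667 nm emission and signal to noise over triplicate slides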
# E3 ubiquitin-protein ligase XIAP (Homo sapiens), sequence (P98170 whole entry, looked up): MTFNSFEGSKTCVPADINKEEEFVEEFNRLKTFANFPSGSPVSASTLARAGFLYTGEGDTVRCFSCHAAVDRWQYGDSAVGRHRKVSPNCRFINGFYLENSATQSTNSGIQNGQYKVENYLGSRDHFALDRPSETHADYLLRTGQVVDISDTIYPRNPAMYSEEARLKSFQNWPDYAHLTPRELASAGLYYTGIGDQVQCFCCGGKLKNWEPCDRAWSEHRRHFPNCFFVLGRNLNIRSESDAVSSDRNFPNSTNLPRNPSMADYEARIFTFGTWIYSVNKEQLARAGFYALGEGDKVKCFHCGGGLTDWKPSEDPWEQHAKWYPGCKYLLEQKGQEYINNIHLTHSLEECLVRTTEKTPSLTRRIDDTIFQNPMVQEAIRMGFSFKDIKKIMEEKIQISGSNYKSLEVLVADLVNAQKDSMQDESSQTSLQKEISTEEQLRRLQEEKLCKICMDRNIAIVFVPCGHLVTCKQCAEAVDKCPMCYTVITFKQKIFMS
SMILES,z-score [1],z-score [2],z-score [3],z-score [4],z-score [5],z-score [6],z-score [7],z-score [8],z-score [9],z-score [10],z-score [11],z-score [12],z-score [13],composite z-score [14],z-score [15],z-score [16],z-score [17],z-score [18],z-score [19],composite z-score [20]
OCc1ccc(C2=CC(c3cccs3)N(Cc3cccc(OC(F)(F)F)c3)CC2)cc1 (stereo not given),1.08,0.314,-0.65,-2.61,-0.633,-2.28,0.0997 (inactive),-0.0311,0.518,0.439 (inactive),-0.0049,-1.22 (inactive),-0.126 (inactive),-4.15 (inactive),-0.223 (inactive),-0.449 (inactive),0.301 (inactive),-0.544 (inactive),0.341,-0.192
CCCc1cc2c(n1Cc1ccco1)C(C)C1CN(C(=O)c3ccccc3)C(C)(C(=O)OC)C21 (stereo not given),-0.136,0.227,-0.369,-3.24,-2.66,2.35,-1.5 (inactive),0.228,-1.53,-1.36 (inactive),-1.24,-0.0767 (inactive),-1.85 (inactive),-0.455 (inactive),1.9 (inactive),0.264 (inactive),-1.25 (inactive),-0.951 (inactive),-1.3,0.471
OCc1ccc(C2=CC(C3CC3)N(Cc3sc4ccccc4c3Cl)CC2)cc1 (stereo not given),-1.09,0.656,-0.328,-3.17,-3.29,0.353,0.501 (inactive),-0.913,-0.434,-0.497 (inactive),-0.0351,-4.2 (inactive),-1.43 (inactive),-1.3 (inactive),-0.411 (inactive),1.76 (inactive),-1.71 (inactive),-1.33 (inactive),-1.37,0.539
COC(=O)C1(C)C=C2C(=C(C)C(=O)C2C)CN1 (stereo not given),-1.32,-0.254,-1.21,0.224,-2.24,-1.57,-0.482 (inactive),0.262,-0.221,-1.62 (inactive),-1.13,2.09 (inactive),-2.31 (inactive),-0.809 (inactive),1.53 (inactive),1.17 (inactive),-0.608 (inactive),-1.64 (inactive),-1.24,0.226
CN1CCC(c2ccc(CO)cc2)=CC1c1cccs1 (stereo not given),0.368,-0.393,-0.153,-2.81,-0.157,-1.28,-0.581 (inactive),0.554,-0.277,-0.103 (inactive),-0.792,-1.01 (inactive),-0.694 (inactive),0.083 (inactive),-0.329 (inactive),1.13 (inactive),-0.543 (inactive),-0.447 (inactive),-0.118,0.152
COC(=O)[C@@]1(Cc2ccccc2)[C@H]2c3cc(C(=O)N(C)C)n(C)c3C[C@H]2CN1C(=O)c1ccccc1,-1.73,-0.537,-0.189,0.0394,-1.19,0.0427,-0.078 (inactive),-0.318,-0.437,0.0026 (inactive),-0.0935,0.658 (inactive),-0.923 (inactive),-0.105 (inactive),-0.222 (inactive),0.299 (inactive),0.0242 (inactive),0.0618 (inactive),-0.0721,0.071
COC(=O)NCC=Cc1nc(CCC=CC(=O)O[C@H]2CC3CC(=O)O[C@@H](C=CCC(C)C)C[C@@H]4CC[C@H](C)[C@@H](C[C@@H](OC)C[C@H](C2)O3)O4)co1,-1.61,-0.804,-1.29,-2.61,-2.97,0.49,0.249 (inactive),-0.908,-2.54,-4.04 (inactive),-1.05,-1.03 (inactive),-2.04 (inactive),-0.646 (inactive),0.168 (inactive),-0.659 (inactive),0.523 (inactive),0.666 (inactive),-1.95,-0.102
C[C@H]1O[C@H]2C3=C(C(=O)[C@@H]4O[C@@H]4[C@@H]3O)[C@@H]1[C@@H]1[C@@H](C)OC=C3[C@@H](O)[C@H]4O[C@H]4C(=O)[C@]312,0.767,0.439,0.0608,-1.54,-0.168,-0.407,0.407 (inactive),0.692,-0.996,-0.831 (inactive),-0.85,-0.92 (inactive),-1.92 (inactive),-1.59 (inactive),0.629 (inactive),-0.839 (inactive),0.215 (inactive),-0.115 (inactive),-0.416,-0.136
COc1cc2c(cc1O)C(C)N(C)CC2 (stereo not given),1.22,1.01,0.262,-0.853,0.456,0.0836,1.27 (inactive),-0.663,1.07,0.115 (inactive),-0.454,-0.709 (inactive),0.412 (inactive),-3.68 (inactive),-0.227 (inactive),-0.448 (inactive),0.516 (inactive),-0.385 (inactive),0.566,-0.184
CCc1cc2c(nc1CC)CCN(CCC(C)=NOC)C2,0.151,0.504,0.0911,0.69,-2.14,2.55,-1.37 (inactive),1.07,0.196,-0.521 (inactive),-0.64,-0.37 (inactive),0.0324 (inactive),0.273 (inactive),0.0738 (inactive),0.246 (inactive),-0.983 (inactive),-2.63 (inactive),0.0393,-0.0773
COC(=O)[C@H]1[C@H](c2ccccc2)C(=O)[C@]2(O)c3ccccc3O[C@@]12c1ccccc1,0.594,0.833,-0.0328,0.391,0.001,0.338,-0.113 (inactive),0.289,-0.0594,-1.73 (inactive),-0.514,-2.2 (inactive),-0.417 (inactive),-1.36 (inactive),0.711 (inactive),-1.43 (inactive),0.401 (inactive),-1.04 (inactive),-0.865,0.17
C=C(CC1(CNP(=O)(c2ccccc2)c2ccccc2)CC1)c1ccccc1,-1.21,-0.457,-1.36,-0.159,-0.614,-1.41,-0.531 (inactive),0.29,-0.987,0.344 (inactive),-0.101,0.736 (inactive),-0.342 (inactive),0.271 (inactive),0.0944 (inactive),0.389 (inactive),-0.174 (inactive),0.249 (inactive),-0.34,-0.177
C[C@@H]1OC=C2[C@@H](O)[C@H]3O[C@H]3C(=O)[C@]23[C@H]1[C@H]1C2=C([C@@H](O)[C@H]4O[C@H]4C2=O)[C@@H]3O[C@@H]1C,0.304,0.441,0.0428,-0.297,-0.594,-0.888,-0.3 (inactive),0.0604,0.144,0.703 (inactive),0.216,0.243 (inactive),0.103 (inactive),-0.0198 (inactive),0.0251 (inactive),-0.541 (inactive),-0.03 (inactive),-0.0416 (inactive),0.864,-0.135
C[C@@H]1Cc2c(cnc3c2CN(C)CC3)CO1,0.298,0.288,-0.153,-1.39,0.089,0.389,0.284 (inactive),-0.258,0.677,0.707 (inactive),0.507,-0.583 (inactive),0.335 (inactive),-0.7 (inactive),0.0008 (inactive),-0.498 (inactive),-0.151 (inactive),0.0072 (inactive),0.992,0.276
CCCc1cc2c(n1Cc1cccc(Cl)c1)C(C)C1CN(C(=O)c3ccccc3)C(C)(C(=O)OC)C21 (stereo not given),-1.22,-0.278,0.101,-2.71,-4.69,1.4,-1.82 (inactive),-0.795,-1.61,-0.474 (inactive),-1.04,0.773 (inactive),-1.7 (inactive),-0.403 (inactive),0.619 (inactive),0.616 (inactive),-0.423 (inactive),-0.0676 (inactive),-1.56,0.621
CC1N(P(=O)(c2ccccc2)c2ccccc2)CC(O)(c2ccccc2)CC12CC2 (stereo not given),-1.2 and -1.31,-0.216 and -0.899,-1.5 and -1.05,-0.187 and -0.545,-1.7 and -1.4,-0.722 and -1.02,-1.04 (inactive) and -1.11 (inactive),0.655 and -0.4,-0.307 and -0.694,0.146 (inactive) and 1.49 (inactive),-0.964 and 0.138,2.47 (inactive) and 0.135 (inactive),-1.13 (inactive) and -0.22 (inactive),0.296 (inactive) and -0.264 (inactive),0.495 (inactive) and 0.178 (inactive),1.23 (inactive) and -0.154 (inactive),-0.611 (inactive) and -0.406 (inactive),0.0506 (inactive) and -0.0402 (inactive),-1.54 and 0.553,-0.193 and -0.25
